Measurements from PubChem BioAssay (NCI).
About 83,000 compounds went through this panel and 20% of them were active in at least one assay; those are over-represented in the sample as a whole.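 Plates (96-well) were seeded with cells, treated with compound at one concentration, and incubated for 48 hours before percent growth was determined.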 A number with no mark means an inactive call. Activity calls are given as the source filed them. Rule for the calls: active = growth percent below 10; inactive = the rest.

Legend:
Test in all cases: NCI-60 one-dose screen, 48 h (100 = growth as untreated, 0 = no growth, -100 = all killed)
Conditions in all cases: 10 µM unless noted
HCT-15 colon = tested on: HCT-15 colon
HT29 colon = tested on: HT29 colon
SNB-75 CNS = tested on: SNB-75 CNS
SNB-19 CNS = tested on: SNB-19 CNS
U251 CNS = tested on: U251 CNS
SK-MEL-5 melanoma = tested on: SK-MEL-5 melanoma
UACC-62 melanoma = tested on: UACC-62 melanoma
LOX IMVI melanoma = tested on: LOX IMVI melanoma
SK-MEL-28 melanoma = tested on: SK-MEL-28 melanoma
SK-MEL-2 melanoma = tested on: SK-MEL-2 melanoma
EKVX NSCLC = tested on: EKVX NSCLC
SN12C renal = tested on: SN12C renal
UO-31 renal = tested on: UO-31 renal
TK-10 renal = tested on: TK-10 renal
ACHN renal = tested on: ACHN renal
CAKI-1 renal = tested on: CAKI-1 renal
A498 renal = tested on: A498 renal
CCRF-CEM leukemia = tested on: CCRF-CEM leukemia
MOLT-4 leukemia = tested on: MOLT-4 leukemia
PC-3 prostate = tested on: PC-3 prostate

SMILES | growth (HCT-15 colon) [%] | growth (HT29 colon) | growth (SNB-75 CNS) | growth (SNB-19 CNS) [%] | growth (U251 CNS) | growth (SK-MEL-5 melanoma) [%] | growth (UACC-62 melanoma) [%] | growth (LOX IMVI melanoma) | growth (SK-MEL-28 melanoma) [%] | growth (SK-MEL-2 melanoma) [%] | growth (EKVX NSCLC) [%] | growth (SN12C renal) [%] | growth (UO-31 renal) | growth (TK-10 renal) | growth (ACHN renal) | growth (CAKI-1 renal) | growth (A498 renal) | growth (CCRF-CEM leukemia) | growth (MOLT-4 leukemia) | growth (PC-3 prostate) [%]
CC(C)C1C2=C(NCCN1C(=O)c1ccncc1)C(C)(C)N(Cc1ccccc1)C2=O (centres undefined) | 103 | 92.8% | 81.7% | 101 | 100% | 105 | 95.6 | 95.5% | 114 | 97.4 | 99.1 | 93.3 | 83.2% | 89.9% | 105% | 94.4% | 113% | 108% | 84% | –
Cc1cccc(N=Nc2cccc(C)c2)c1 | 96.3 | 102% | 132% | 92.4 | 106% | 105 | 92.8 | 105% | 107 | 110 | 96.2 | 96.7 | 86.8% | 114% | 99.8% | 96.2% | 93.8% | 108% | 111% | –
CCCCCCCCCCOC(=O)c1nn(C(C)=O)c2cc(C)c(C)cc12 | 98.8 | 92.1% | 115% | 105 | 93.3% | 99.5 | 93.3 | 87.9% | 109 | 104 | 91.6 | 102 | 71.7% | 104% | 97.1% | 88.8% | 79.1% | 92.2% | 82.7% | –
O=C1NC(=O)C(c2coc3cc(Br)ccc23)=C1c1c[nH]c2ccccc12 | 25 | 20.6% | -2.44% (active) | 58 | 29.6% | 80.7 | 35.6 | 44% | 71.5 | 34.1 | 54 | 55 | 58% | 80.8% | – | 39.2% | 5.34% (active) | – | 26% | 67.2
ClCCn1cnc2c(SCc3ccccc3)ncnc21 | 33.5 | 41.2% | 73.9% | 50.5 | 39.8% | 57.3 | 46.1 | 22.3% | 78.5 | 120 | 77.2 | 57.5 | 65.2% | 83.5% | – | 3.9% (active) | 81.6% | 62.8% | – | –
Cn1c(C#N)ccc1-c1ccc(F)c(NC(=O)c2ccc(F)cc2)c1 | 66.6 | 47.5% | 71.4% | 84.1 | 73.4% | 75.9 | 60.8 | 69.8% | 86.5 | 60.3 | 82.2 | 82.2 | 64% | 86% | 84.4% | 73.9% | 73.3% | 68.8% | 47.6% | –
CCN(CC)CCOc1ccc(Nc2ncc3cc(-c4c(Cl)cccc4Cl)c(=O)n(CCOC)c3n2)cc1 | 12.9 | -22.6% (active) | -39.9% (active) | 18.4 | 0.141% (active) | 13.6 | 32.1 | -77.6% (active) | 36.9 | 34.8 | 27.3 | 10.5 | -88.9% (active) | -55.5% (active) | 5.69% (active) | 2.96% (active) | -75.9% (active) | 4.55% (active) | 1.6% (active) | –
Cc1cc(=O)oc2cc(Oc3nc(Br)cn4c(Br)cnc34)ccc12 | 95.6 | 99.9% | -2.07% (active) | 74.6 | 47.6% | 40.3 | 85.2 | 74.3% | 104 | 78 | 75.6 | 75.8 | 58.8% | 114% | 65.8% | 95.7% | 97.4% | 106% | 87.5% | –
c1ccc2cc(Cn3cc(CSc4nc5ccccc5s4)nn3)ccc2c1 | 107 | 95.7% | 101% | 93.3 | 95.6% | 107 | 84.8 | 98.8% | 102 | 90.6 | 101 | 94.5 | 77.6% | 102% | 99.3% | 83.3% | 97.3% | 97.2% | 96.4% | –
COc1ccc(Oc2ccc(/C=C/C(=O)c3ccc(OC)c(OC)c3)cc2)cc1 | 61.5 | 86% | 72.5% | 85.8 | 68.9% | 75.3 | 67.5 | 53.7% | 93.7 | 89 | 79.4 | 86.7 | 70.9% | 105% | 92.5% | 85.5% | 90.3% | 70.3% | -9.69% (active) | –
Nc1cc(C(=O)O)cc(-n2c(O)c(C=C3N=c4ccccc4=N3)sc2=S)c1 | 103 | 108% | 80.7% | 103 | 107% | 97.9 | 86.7 | 95.8% | 104 | 101 | 99.4 | 95.8 | 69.5% | 103% | 99% | 86.8% | 102% | 106% | 103% | –
COc1cc(/C=C/C(=O)c2cccc(-n3cc(-c4ccc(Cl)cc4)[nH]c3=O)c2)ccc1O | 37.8 | 27% | 50.3% | 94.9 | 32.4% | 68.1 | 64.3 | 13.1% | 58.6 | 58.5 | 68.7 | 46.4 | 31.2% | 104% | 60.4% | 37.2% | 106% | 19.5% | 24.2% | –
CCCCCCCCn1ccc2cc(NC(=O)CN=[N+]=[N-])ccc21 | 96.8 | 104% | 99.6% | 97.1 | 88.7% | 98 | 84.2 | 104% | 109 | 99.3 | 84.9 | 107 | 70% | 111% | 104% | 93.3% | 96.7% | 39% | 93.3% | –
